In PubChem BioAssay (NCATS):
Records with an inconclusive call do not appear. Active and inactive are the calls of the source. Calls follow the shape of the dose curve; as a rule, active = well fitted curve in the direction sought with a large enough effect; inconclusive = small, poorly fitted or top-dose-only effect, or another doubt; inactive = no such curve, though single readings can be large; an effect the other way counts as inactive or inconclusive. Where a SMILES comes first, the peptide text is derived from it. The star is where a group is joined. AFC = O=c1cc(C(F)(F)F)c2ccc(N*)cc2o1

Key:
[1] = target: Phospholipid hydroperoxide glutathione peroxidase GPX4 (Homo sapiens) (UniProt P36969); assay: Primary qHTS Assay for Inhibitors of Recombinant Selenoprotein Glutathione Peroxidase 4 (GPX4) (AID 1845192); also: series mostly up to about 50 µM; % is scaled to controls: 0 for no effect and ±100 for the full control effect; nearly all actives have a fitted effect of over 65% in size
Outline: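 Steps: GPX4 plus compound, 30 min RT; add GR/GSH/NADPH master mix; start with cumene hydroperoxide; read 340/450 nm fluorescence at 0 and 15 min. Finals were 200 nM GPX4, 1 mM GSH, 0.5 mM CHP, 0.5 mM NADPH, 100 nM GR.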

[2] = Primary redox qHTS assay for identification of artifact compounds. (AID 1845223);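 also: 0% = DMSO and 100% = reference compound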
Outline: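 Redox-cycling detection via DTT (250 uM final) oxidation coupled to Amplex Red (25 uM)/HRP (250 mU/mL) in HBSS. 15 min preincubation plus 30 min after DTT, room temperature. Ex/Em 525/598 nm; 4-parameter Hill fit against DMSO and 10 uM DA3003.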

[3] = target: Luciferin 4-monooxygenase (Photinus pyralis) (UniProt P08659); assay: Primary firefly luciferase (FLuc) qHTS assay for identification of artifact compounds. (AID 1845220); also: nearly all actives have a fitted effect of over 60% in size;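 as to activity change, negative = inhibition: series mostly up to about 54 µM; plate controls were DMSO vehicle for no effect and no enzyme for full effect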
Outline: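 Titrated compounds were incubated 15 min at RT, protected from light, with luciferin and ATP at 10 uM; reaction started with 10 nM FLuc, luminescence imaged at 5 min, and concentration-response fitted by Hill equation.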

[4] = Primary fluorescence-based thiol-reactive (MSTI) qHTS assay for identification of artifact compounds. (AID 1845221); also: nearly all actives have a fitted effect of over 65% in size; also: potency is read from the fitted curve at half-maximal effect;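 as to activity change, negative = thiol reactive: series mostly up to about 54 µM; thiol-reactive compounds lower the probe fluorescence signal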
Outline: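 Reactivity toward the thiol probe MSTI (4 uM) is scored by fluorescence at Ex/Em 525/598 nm after 1 h at room temperature. Acetyl-MSTI and MSTI define the activity scale.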

[5] = tested on: Nanoluciferase (engineered Oplophorus gracilirostris luciferase); assay: Primary Nanoluciferase (NLuc) qHTS assay for identification of artifact compounds. (AID 1845222);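 also: NLuc secreted into diluted conditioned medium of S16 cells; series mostly up to about 54 µM; 0% = DMSO and -100% = no enzyme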
Outline: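 qHTS format, against NLuc in S16 cell-conditioned medium. Nano-Glo substrate 1:100 was added after 15 min at room temperature. Luminescence was taken after a further 5 min.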

Chain of Phospholipid hydroperoxide glutathione peroxidase GPX4 (Homo sapiens) (P36969 whole entry, looked up): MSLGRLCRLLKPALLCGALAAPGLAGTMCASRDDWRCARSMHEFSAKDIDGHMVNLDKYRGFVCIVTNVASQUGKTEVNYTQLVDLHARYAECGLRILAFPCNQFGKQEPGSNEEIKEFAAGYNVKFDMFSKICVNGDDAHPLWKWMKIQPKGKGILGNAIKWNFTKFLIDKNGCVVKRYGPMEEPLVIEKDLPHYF

N#CC(c1ccnc(OCc2ccc(CN3CCOCC3)cc2)n1)c1nc2ccccc2s1 (stereo unspecified)
inactive: Potency [1] | Potency [2]

CCOc1ccc(NC(=S)N2CCC(C(O)(c3ccccc3)c3ccccc3)CC2)cc1
inactive: Potency [3] | Potency [4] | Potency [5]

COc1cc2c3c(cc4ccccc4c3c1O)NC2=O
active: Potency [4] 10.6 µM
inactive: Potency [3] | Potency [5] | Potency [2]

NC1CCCCN(c2c(F)cc3c(=O)c(C(=O)O)cn(C4CC4)c3c2Cl)C1 (stereo unspecified)
inactive: Potency [3] | Potency [4] | Potency [5] | Potency [2]

COC(=O)C1=CO[C@@H](O[C@@H]2O[C@H](CO)[C@@H](O)[C@H](O)[C@H]2O)[C@@H]2C(COC(C)=O)=C[C@H](O)[C@H]12
inactive: Potency [3] | Potency [4] | Potency [5] | Potency [2]

COc1ccc2cc(C(C)C(=O)Oc3ccc(C(N)=S)cc3)ccc2c1 (stereo unspecified)
inactive: Potency [3] | Potency [4] | Potency [5] | Potency [2]

Cc1ccc(-c2ccc3ncc4c(c3n2)n(C2CCN(C(=O)[C@H](C)O)CC2)c(=O)n4C)cn1
inactive: Potency [3] | Potency [4] | Potency [5]

CCOC(=O)CCN(C(=O)c1ccc2c(c1)nc(CNc1ccc(C(=N)N)cc1)n2C)c1ccccn1
inactive: Potency [3] | Potency [4] | Potency [5] | Potency [2]

C=CC[C@]12C[C@@H](OC)C(=O)C(OC)=C1O[C@@H](c1cc(OC)c3c(c1)OCO3)[C@@H]2C
inactive: Potency [3] | Potency [4] | Potency [5] | Potency [2]

O=C(c1cn(Cc2cncn2Cc2ccc(Br)cc2)cc1-c1cccc2ccccc12)N1CCOCC1
inactive: Potency [3] | Potency [4] | Potency [5]

CC1(C)C2CC=C(COC3OC(COC4OCC(O)(CO)C4O)C(O)C(O)C3O)C1C2 (stereo unspecified)
inactive: Potency [3] | Potency [4] | Potency [5] | Potency [2]

COc1ccc(F)cc1-c1cc(NC(=O)[C@@H]2CCCNC2)ncc1Cl
inactive: Potency [3] | Potency [4] | Potency [5] | Potency [2]

OC[C@H]1O[C@@H](O[C@H]2[C@H](OCCc3ccccc3)O[C@H](CO)[C@@H](O)[C@@H]2O)[C@H](O)[C@@H](O)[C@@H]1O
active: Potency [4] 10.3 µM
inactive: Potency [3] | Potency [5] | Potency [2]

COc1ccccc1Oc1ccc(N(Cc2cccnc2)S(=O)(=O)CC(F)(F)F)cc1
inactive: Potency [3] | Potency [4] | Potency [5] | Potency [2]

CC1=C(C(=O)OCc2ccccc2)C(c2ccc(-c3ccccc3)cc2)NC(=O)N1CCCCCC(=O)O (stereo unspecified)
inactive: Potency [3] | Potency [4] | Potency [5] | Potency [2]

C=C1C(=O)O[C@@H]2C/C(C)=C\C(=O)/C=C(\C)[C@@H](OC(=O)/C(C)=C\C)[C@H](O)[C@@H]12
inactive: Potency [3] | Potency [4] | Potency [5] | Potency [2]

CC1(C)CC[C@]2(C(=O)O[C@@H]3O[C@H](CO[C@@H]4O[C@H](CO)[C@@H](O)[C@H](O)[C@H]4O[C@@H]4O[C@H](CO)[C@H](O)[C@H](O)[C@H]4O)[C@@H](O)[C@H](O[C@@H]4O[C@H](CO)[C@@H](O)[C@H](O)[C@H]4O)[C@H]3O)CC[C@]3(C)C(=CCC4[C@@]5(C)CC[C@H](O[C@@H]6OC[C@@H](O)[C@H](O)[C@H]6O)[C@@](C)(C(=O)O)C5CC[C@]43C)[C@@H]2C1 (stereo partly specified)
inactive: activity change, negative = inhibition [3] 3.08% [at 11.6 µM] | activity change, negative = thiol reactive [4] 79.6% [at 11.5 µM] | activity, negative = inhibition [5] 0.986% [at 11.6 µM]

CC(=O)N[C@@H](Cc1c[nH]c2ccccc12)C(=O)N[C@@H](CCC(=O)O)C(=O)N[C@@H](Cc1cnc[nH]1)C(=O)N[C@@H](CC(=O)O)C(=O)Nc1ccc2c(C(F)(F)F)cc(=O)oc2c1 (Ac-WEHD-{AFC})
inactive: Potency [3] | Potency [4] | Potency [5] | Potency [2]

CC(C)CCC[C@@H](C)[C@H]1CC[C@H]2[C@@H]3CC(=O)[C@H]4C[C@@H](O)CC[C@]4(C)[C@H]3CC[C@]12C
inactive: Potency [3] | Potency [4] | Potency [5] | Potency [2]

O=C(NCc1ccccn1)Nc1nnc(-c2ccco2)o1
inactive: Potency [3] | Potency [4] | Potency [5] | Potency [2]

COc1cc2ncnc(Nc3ccc(F)c(Cl)c3)c2cc1NC(=O)/C=C/CN1CCCCC1
inactive: Potency [3] | Potency [4] | Potency [5] | Potency [2]

C=C(C)C1Cc2cc(C(=O)OC3OC(CO)C(O)C(O)C3O)ccc2O1 (stereo unspecified)
active: Potency [4] 9.27 µM
inactive: Potency [3] | Potency [5] | Potency [2]

COC(=O)C[C@H]1C(C)(C)[C@H](OC(C)=O)C2CC3=C4CC(=O)O[C@@H](c5ccoc5)[C@]4(C)CCC3[C@@]1(C)C2=O (stereo partly specified)
inactive: Potency [3] | Potency [4] | Potency [5] | Potency [2]

C#CC[C@H](c1nc2cc(Cl)ccc2c(=O)n1Nc1ccccc1)N(CCCN)C(=O)c1cccc(Cl)c1F
inactive: Potency [4] | Potency [5] | Potency [2]

C/C=C/C=C/C(O)=C1\C(O)=C(C)C(=O)[C@@]2(C)OC(=O)[C@@](C)(NC(=O)/C=C/C(=O)O)[C@@H]12
inactive: Potency [3] | Potency [5] | Potency [2]

CCC1C(=O)OC23C=C[C@@H]4C(C(=O)O)=CO[C@H](O[C@@H]12)[C@@H]43 (stereo partly specified)
inactive: Potency [3] | Potency [5] | Potency [2]

Cc1ccc(S(=O)(=O)Cc2nc(-c3ccc(C(=O)NCc4cccnc4)cc3)oc2C)cc1
inactive: Potency [3] | Potency [4] | Potency [2]

Nc1nccn2c(C3CCC(C(=O)O)CC3)nc(-c3cc4cccc(Cl)c4[nH]3)c12 (stereo unspecified)
active: Potency [4] 6.7 µM

O=C(OCC1=CC(O)C2C=CO[C@@H](O[C@@H]3O[C@H](CO)[C@@H](O)[C@H](O)[C@H]3O)C12)c1ccccc1 (stereo partly specified)
inactive: Potency [3] | Potency [5] | Potency [2]

COC(=O)C1=CO[C@@H](O[C@@H]2O[C@H](CO)[C@@H](O)[C@H](O)[C@H]2O)[C@@H]2C(CO)=CC[C@]12O
inactive: Potency [3] | Potency [5] | Potency [2]

CC1CC(C(O)C(C)(C)O)OC2CC3(C)C4(C)CCC5C(C)(C)C(=O)CCC5(C)C4CCC3(O)C12O (stereo unspecified)
inactive: Potency [3] | Potency [4] | Potency [5] | Potency [2]

COc1cc2nc(N3CCCC3)nc(NCCCCCN3CCCC3)c2cc1OC
inactive: Potency [3] | Potency [4] | Potency [5] | Potency [2]

CO[C@@H](C)Cn1c(=O)n(C)c2cnc3ccc(-c4cncc(C(C)(C)O)c4)cc3c21
inactive: Potency [3] | Potency [4] | Potency [2]

Cc1cc(=O)oc2c(C=O)c(O)ccc12
inactive: Potency [3] | Potency [5] | Potency [2]

C=C1CC23CC1CCC2C12OC(=O)C(C)(CCC1O)C2C3C(=O)O (stereo unspecified)
inactive: Potency [3] | Potency [4] | Potency [2]

c1cc(Nc2cc(C3CC3)[nH]n2)nc(Nc2ccc3nc[nH]c3c2)n1
inactive: Potency [5] | Potency [2]

CC1=C(C(=O)O)/C(=C/CO[C@@H]2O[C@H](COC(=O)/C=C/c3ccc(O)cc3)[C@@H](O)[C@H](O)[C@H]2O)C(O)C1 (stereo partly specified)
inactive: Potency [3] | Potency [5] | Potency [2]
active: Potency [4] 1.46 µM

Cn1cncc1C(N)(c1ccc(Cl)cc1)c1ccc2c(c1)c(-c1cccc(Cl)c1)cc(=O)n2C (stereo unspecified)
inactive: Potency [3] | Potency [5] | Potency [2]

C=CC/C=C\C/C=C\CCCCCCCc1cccc(O)c1C(=O)O
inactive: Potency [3] | Potency [5]

COc1cc(O)cc(C)c1C(=O)O[C@H]1[C@@H](OC(C)=O)[C@H](n2ccc(=O)[nH]c2=O)O[C@@H]1CO
inactive: Potency [3] | Potency [4] | Potency [5] | Potency [2]

Nc1ccc(/C=C/C(=O)NCc2cc3cc(-c4ccc(C(=O)N5CCC(F)(F)CC5)cc4)cc(-c4ccc(F)cc4)c3o2)cn1
inactive: Potency [3] | Potency [5] | Potency [2]

NCc1c[nH]c(=S)n1[C@@H]1CCc2c(F)cc(F)cc2C1
inactive: Potency [3] | Potency [5] | Potency [2]

CN(C)CCCCC(=O)Nc1ccc(NC(=S)NC(=O)c2ccc(C(C)(C)C)cc2)cc1
inactive: Potency [3] | Potency [4] | Potency [5] | Potency [2]

CCCNc1ccc2ncc(-c3ccc4[nH]ncc4c3)n2n1
inactive: Potency [3] | Potency [5] | Potency [2]

C[C@@]1(O)[C@H](O)[C@@H](CO)O[C@H]1n1ccc(N)nc1=O
inactive: Potency [3] | Potency [4] | Potency [2]

O=C(CC(c1ccccc1)c1ccccc1)N1CCN(C(c2ccccc2)c2ccccc2)CC1
inactive: Potency [3] | Potency [4] | Potency [5] | Potency [2]

C=CC(C)(O)CC/C=C(\C)C(=O)OC1C(O)C(CO)OC(OC(=O)C23CCC(C)(C)CC2C2=CCC4C5(C)CCC(OC6OC(COC7OCC(OC(C)=O)C(O)C7OC7OC(COC(C)=O)C(O)C(O)C7O)C(O)C(O)C6O)C(C)(C)C5CCC4(C)C2(C)C(O)C3O)C1OC1OCC(OC2OCC(O)C(OC3OCC(O)C(O)C3O)C2O)C(O)C1O (stereo unspecified)
inactive: activity change, negative = inhibition [3] 0.903% [at 6.45 µM] | activity change, negative = thiol reactive [4] 213% [at 6.41 µM] | activity, negative = inhibition [5] 2.81% [at 6.45 µM] | redox activity (% of DA3003) [2] -2.76% [at 6.41 µM]
